Among all 300,000 compounds or so, about 2,400 (0.8%) were called active. For the sample, actives were picked, then their nearest neighbours and some compounds at random. Values without a mark were called inactive.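 Rule for the calls: active = Every replicate reaches about 75%, or at least half do and their mean reaches it too (limit read from the data); inconclusive = At least half of replicates reach the limit but their mean does not; inactive = Under half of replicates reach the limit.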

Results on 84 molecules are retold here after PubChem BioAssay AID435005 (Broad Institute, 2010).

A short description of this assay: INS-1E beta cell survival under cytokines – luminescence, primary screen (AID 435005).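 Note: 0% = cytokine-treated negative control wells and 100% = positive control rescue; higher means more ATP so stronger rescue from cytokine killing.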 The following applies: INS-1E cytokine-induced death, ATP luminescence, 48 h; active compounds read high; percent of positive-control rescue, neutral wells zero; concentration not given here.
Turning to `c1ccc(CN2CCC(N=C3NN=C(c4ccc5c(c4)OCCO5)CS3)CC2)cc1`, the protection from apoptosis was -0.528%.
For `COc1cc(C(=O)NCC(c2ccco2)N2CCCC2)ccc1OCc1ccccc1` (centres undefined) the value was 0.158%; for `Cc1noc(C)c1NC(=O)Nc1cccc2c1O[C@H](CN(C)S(=O)(=O)c1c(C)noc1C)[C@@H](C)CN([C@H](C)CO)C2=O`, 1.37%; for `COc1ccc(C(=O)NCC(=O)N/N=C/c2ccc([N+](=O)[O-])o2)cc1OC`, -11.1%.
For `COC(=O)C1=C(C)NC(=S)NC1c1ccc(OCC(=O)N2CC(C)OC(C)C2)c(OC)c1` (centres undefined) the value was 0.55%.
For `Cc1nc2ccccc2nc1N/N=C/c1ccc(O)cc1O` the value was 86.1% (active).
Take `NC(=O)C1CCN(C(=O)c2ccc(F)c(S(=O)(=O)N3CCOCC3)c2)CC1`: the protection from apoptosis is 0.339%.
For `Cc1cccc(NC(=S)Nc2ccc(Cl)c(Cl)c2)c1` the value was 2.17%; for `CN(C)c1nc(Nc2ccc(Cl)c(Cl)c2)nc(N(C)C)n1`, 2.44%; for `Fc1cc(F)c2nc(Nc3nc4c(F)cccc4s3)sc2c1`, 103% (active).
For `COc1ccc(Cl)cc1NC(=O)COC(=O)c1ccc(Br)o1` the value was -10.1%; for `COc1cccc(CC(=O)Nc2nc(-c3ccc(OC)c(OC)c3)cs2)c1`, -4.99%.
For `Cc1ccc(NC(=O)Cn2cnc3c(OCc4ccccc4)ncnc32)cc1C`, the protection from apoptosis is -4.68%.
For `COc1cccc(NC(=O)CSc2nnc(C3CCCCC3)n2N)c1`, the protection from apoptosis is -3.75%.
Consider `COc1cc(Cl)c(C)cc1NC(=O)CSc1nnc(CN2CCCC2)o1`, for which the protection from apoptosis is 2.22%.
For `Cc1ccc(S(=O)(=O)NC(=O)Nc2nc(-c3ccc(F)c(F)c3)cs2)cc1` the value was -25.4%; for `CCOC(=O)c1c(NC(=O)c2ccc(S(=O)(=O)N(C)CC3CCCO3)cc2)sc2c1CC(C)(C)NC2(C)C` (centres undefined), 25.6%.
Consider `C=CC[C@@H](CC(=O)N[C@H](CO)Cc1ccccc1)C(=O)N[C@@H](COC(=O)[C@@H](CC=C)Cc1ccc(F)cc1)Cc1c[nH]c2ccccc12`, for which the protection from apoptosis is 2.3%.
For the molecule `CC(C)c1ccc(NC(=O)COC(=O)c2ccc(CN3CCCC3=O)cc2)cc1`, the protection from apoptosis is 3.42%.
On to `O=S(=O)(c1ccc(SCc2ccc(Br)cc2)nc1)N1CCOCC1`, for which the protection from apoptosis was -8.12%.
For `CC(C)(C)c1cc(C(=O)N/N=C/c2ccc([N+](=O)[O-])s2)n[nH]1`, the protection from apoptosis was 111% (active).
For `Cc1ccc(OCC(=O)Nc2ccccc2C(=O)NC2CC2)cc1` the value was -2.93%; for `CN(CCc1ccccn1)C(=O)c1ccc(OC2CCN(Cc3ccccn3)CC2)cc1`, 0.235%.
For `CCOC(=O)/C(=C\c1ccc([N+](=O)[O-])cc1)C(=O)c1cc(C(C)=O)c(Nc2ccccc2)s1` the value was 107% (active).
In the case of `C#CCOCCOCCOCCNc1nc(N2CCN(C(=O)[C@H](CCC(=O)O)n3cc(CN)nn3)CC2)nc(N2CCN(C(=O)[C@H](CCC(=O)O)n3cc(CN)nn3)CC2)n1`, the protection from apoptosis is -5.06%.
As to `Cc1ccc(C)c(S(=O)(=O)N2CCN(c3ncnc4sccc34)CC2)c1`, the protection from apoptosis is 112% (active).
For `CN(CC(=O)Nc1ccc(Cl)cc1)CC(=O)Nc1cccc2ccccc12` the value was 0.976%; for `CN(C)CCCN(C(=O)c1ccc(S(=O)(=O)N2CCCc3ccccc32)cc1)c1nc2ccc(F)cc2s1`, -11.6%.
For the molecule `Cc1ccc(-n2nc3cc(C)c(NC(=O)c4cccnc4)cc3n2)cc1`, the protection from apoptosis was -1.41%.
For `CCN1CCN(C(c2cccnc2)c2cc(Cl)c3cccnc3c2O)CC1` (centres undefined) the value was 92.4% (active); for `Cc1nc(C)c(-c2csc(NCCc3ccccc3)n2)s1`, 78.4% (active); for `Cc1occc1C(=O)N/N=C/c1ccc(-c2cccc([N+](=O)[O-])c2)o1`, 4.96%.
For `c1ccc(NCc2cccc3ccccc23)nc1` the value was -6.69%; for `O=C(COC(=O)Cc1ccc([N+](=O)[O-])cc1)NC1CCCCCC1`, -5.89%; for `COc1ccc(C2=Nn3c(nnc3-c3ccccc3OC)SC2)cc1OC1CCCC1`, 31.3%.
For `COc1ccc(C)cc1S(=O)(=O)N1CCN(S(=O)(=O)c2cc(C(=O)O)ccc2C)CC1` the value was -3.1%.
Consider `CC(C)OCCCNC(=O)c1cc(Sc2ccc(F)cc2)nc2ccccc12`, for which the protection from apoptosis was 0.00619%.
On to `CC(=O)NCC(=O)NC1CCCc2c1cnn2-c1ccccc1F` (centres undefined), for which the protection from apoptosis is -7.28%.
For `CCC(CO)Oc1cc(NC(=O)c2cccc3ccccc23)c2ncn(C(C)C)c2c1` (centres undefined) the value was 4.17%; for `CCOc1ccc(CN2CCN(Cc3c[nH]c4ccccc34)CC2)cc1`, 76.1% (active); for `COc1ccc(S(=O)(=O)Nc2cccc3c2O[C@H](CN(C)S(=O)(=O)c2ccc(OC)cc2)[C@@H](C)CN([C@H](C)CO)C3=O)cc1`, -7.76%.
For `CCOc1ccc(NS(=O)(=O)c2ccc(Cl)c(C(=O)N(C)Cc3cccnc3)c2)cc1` the value was 5.11%; for `COc1cc(NC(=O)c2cncc(-c3ccc(C#N)cc3)c2)cc(C(=O)Nc2cccc(C(F)(F)F)c2)c1`, 23.5%; for `CCNc1nc(-c2cc3ccccc3o2)cs1`, -12.4%.
For `CCOC(=O)C1=C(CCc2ccccc2)NC(=O)NC1c1ccc2ccccc2c1` (centres undefined) the value was 93.7% (active); for `CN(CC(=O)Nc1ccc(C(N)=O)cc1)S(=O)(=O)c1ccc2c(c1)OCCO2`, -4.98%; for `CCc1sc(C(=O)N2CCN(CC(=O)Nc3cccc(F)c3)CC2)cc1C`, -5.03%.
For `COc1cccc(OCc2cc(C(=O)N3CCN(C(=O)c4ccco4)CC3)no2)c1`, the protection from apoptosis is -1.9%.
With `COc1cccc(/C=N/Nc2ccc(Cl)nn2)c1`, the protection from apoptosis was 0.496%.
Turning to `CNS(=O)(=O)c1ccc(C(=O)NCC(=O)NCCc2ccc3c(c2)OCCO3)cc1`, the protection from apoptosis was -2.22%.
On to `O=C(Nc1ccccc1Cl)/C(Cl)=C(\Cl)S(=O)c1ccccc1` (centres undefined), for which the protection from apoptosis was 123% (active).
For `O=C(CCCOc1ccccc1)NNC(=O)c1ccc(Cl)cc1` the value was -1.22%; for `COc1ccc(C(=O)COC(=O)c2ccc([N+](=O)[O-])s2)cc1OC`, 4.99%.
With `COC(=O)c1ccc(/C=C/c2c(-c3ccc(OC)cc3)sc3ccccc23)cc1`, the protection from apoptosis is 5.7%.
Turning to `O=C(COC(=O)COc1cccc(F)c1)NCC1CCCCC1`, the protection from apoptosis was -3.55%.
For `COc1cc(OC)c(OC)cc1/C=N/Nc1ncnc2c1[nH]c1ccc(C)cc12` the value was 6%; for `CCN(CC)c1ccc(/C=N/NC(=O)CNC(=O)c2cccnc2)cc1`, 4.98%.
Regarding `Oc1ccccc1/C=N/n1c(-c2cccs2)n[nH]c1=S`, the protection from apoptosis was -8.28%.
Take `Cc1ccc(CNC(=O)COC(=O)C2CCC2)cc1`: the protection from apoptosis is -16.3%.
For the molecule `COc1ccc(C(=O)NCC(=O)N/N=C/c2ccc([N+](=O)[O-])s2)cc1OC`, the protection from apoptosis was 91.3% (active).
For `C[C@@H]1CN([C@@H](C)CO)C(=O)c2cc(NC(=O)C3CC3)ccc2O[C@H]1CN(C)C` the value was 0.593%.
As to `O=C(Cc1ccccc1)Nc1ccc(NC(=O)c2cccnc2)cc1`, the protection from apoptosis is -0.0371%.
For `Cn1cncc1C#Cc1c(-c2ccsc2)sc2ccccc12` the value was -6.24%; for `CCOc1ccc(-n2c(O)c(/C=N/c3ccnn3Cc3ccncc3)c3ccccc3c2=O)cc1`, -6.16%.
As for `O=C(COC(=O)C1CCCO1)Nc1nc(-c2ccc(F)cc2)cs1` (centres undefined), the protection from apoptosis was 0.639%.
With `Oc1ccc(/C=N/Nc2nc(-c3ccccc3F)nc3ccccc23)c(O)c1`, the protection from apoptosis is 91.3% (active).
For `O=C(CSc1nnc(N2CCOCC2)n1-c1cccc(F)c1)N1CCN(c2ccccn2)CC1` the value was -0.686%.
Regarding `CCC(=O)/C(=C(/O)c1ccccc1)c1nc2ccccc2[nH]1`, the protection from apoptosis is -5.02%.
On to `c1ccc2c(CCN3CCNC[C@H]3Cc3cccc4ccccc34)cccc2c1`, for which the protection from apoptosis was 1.24%.
For `CC(C)c1ccc(Cc2nnc(NCCCO)[nH]c2=O)cc1` the value was -1.74%.
For `Cc1occc1C(=O)Nc1cccc(S(=O)(=O)N2CCOCC2)c1` the value was -3.05%; for `COc1cc(CC(=O)Nc2nc(-c3ccc(F)c(F)c3)cs2)cc(OC)c1OC`, 92.9% (active); for `CCC(CO)Oc1cc(NC(=O)c2ccc(Cl)cc2)c2ncn(C(C)C)c2c1` (centres undefined), 2.88%.
For the molecule `COc1c(O)ccc2c1CN1CCc3cc4c(cc3C1C2)OCO4` (centres undefined), the protection from apoptosis is -2.11%.
For `CC1CCCCC1NC(=O)COc1ccc(C#N)cc1` (centres undefined) the value was 0.693%; for `CCN(CC)c1ccc(/C=N/NC(=O)c2cnccn2)c(O)c1`, 101% (active); for `O=C(CN1C(=O)NC2(CCCCCC2)C1=O)NCc1ccc(F)cc1`, -3.82%.
As to `CC(=O)c1c(C)[nH]c(C(=O)COc2ccc3c(C)cc(=O)oc3c2)c1C`, the protection from apoptosis is -1.3%.
For `Cc1ccc(NS(=O)(=O)c2ccc(C(C)C)cc2)cc1S(=O)(=O)N1CCOCC1` the value was 4.91%; for `COc1ccc(NC(=O)/C(Cl)=C(/Cl)S(=O)Cc2ccc(C)cc2)cn1` (centres undefined), 106% (active); for `COC(=O)[C@]1(CC(C)C)N[C@H](c2ccc(SC3CCCCC3)cc2)[C@@H]2C(=O)N(C)C(=O)[C@@H]21`, 2.66%.
Take `CCC(CO)Oc1cc(NCc2ccccc2)c2ncn(C3CCCC3)c2c1` (centres undefined): the protection from apoptosis was -4.59%.
For `c1ccc2cc(CCCc3cc4ccccc4cn3)ncc2c1` the value was -10.4%; for `Cc1oc2c(c1C(=O)N1CCOCC1)C(=O)c1ccccc1C2=O`, 108% (active).
